In PubChem BioAssay:
The source made the active and inactive calls.

Legend:
[1] = test system: Plasmodium falciparum Sir2 (PF13_0152, Sir2A); assay: Plasmodium falciparum Sir2A binding compounds – biochemical, small-molecule microarray, 635 nm fluorescence, primary screen (AID 1098); conditions: fluorescence 635 nm, higher = more signal;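 also: score merges spot fluorescence intensity with its signal-to-noise ratio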
[2] = probe aDKK1 binding to arrayed compounds – biochemical, biotinylated probe, 635/667 nm fluorescence, primary screen (AID 1099); conditions: small-molecule microarray, higher = more signal;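 also: score merges 667nm spot fluorescence with signal to noise across triplicate slides; reference of the scale not given here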
[3] = probe aCHRDL2 binding to arrayed compounds – biochemical, biotinylated probe, 635/667 nm fluorescence, primary screen (AID 1100); conditions: small-molecule microarray, higher = more signal
[4] = change in splice reporter luminescence, either direction, cell-based, HEK293, spliceosome inhibition project, primary screen (AID 1101); conditions: HEK293 splicing luciferase reporter, 24 h, higher = more signal, called active from +8 up or from −8 down;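 also: HEK293 cells carrying a splicing-competent luciferase reporter gene; test concentration not given here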
[5] = biological target: Fibroblast growth factor 10 (Homo sapiens) (UniProt O15520); assay: compounds binding fibroblast growth factor 10 – biochemical, small-molecule microarray, 635 nm fluorescence, primary screen (AID 1102); conditions: FGF10 binding, fluorescence 635 nm, higher = more signal
Chain of Fibroblast growth factor 10 (Homo sapiens) (O15520 whole entry, looked up): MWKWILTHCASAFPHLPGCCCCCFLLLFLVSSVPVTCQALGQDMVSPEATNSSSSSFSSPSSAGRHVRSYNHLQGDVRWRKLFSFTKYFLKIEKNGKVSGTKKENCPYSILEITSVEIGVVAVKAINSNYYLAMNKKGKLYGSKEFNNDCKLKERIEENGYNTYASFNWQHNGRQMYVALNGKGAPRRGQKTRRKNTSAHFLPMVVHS

[6] = test system: glycogen synthase kinase-3 (GSK3A per assay name; protocol says GSK3B); assay: compounds binding glycogen synthase kinase-3 – biochemical, small-molecule microarray, 635 nm fluorescence, GSK3A, primary screen (AID 1103); conditions: fluorescence 635 nm, higher = more signal; also: the record names both GSK3A and GSK3B
[7] = biological target: Epidermal growth factor receptor (Homo sapiens) (UniProt P00533); assay: compounds binding epidermal growth factor receptor – biochemical, small-molecule microarray, 635 nm fluorescence, primary screen (AID 1104); conditions: EGFR binding, higher = more signal;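 also: score merges 667 nm emission intensity with spot signal to noise over triplicate slides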
Chain of Epidermal growth factor receptor (Homo sapiens) (P00533 whole entry, looked up): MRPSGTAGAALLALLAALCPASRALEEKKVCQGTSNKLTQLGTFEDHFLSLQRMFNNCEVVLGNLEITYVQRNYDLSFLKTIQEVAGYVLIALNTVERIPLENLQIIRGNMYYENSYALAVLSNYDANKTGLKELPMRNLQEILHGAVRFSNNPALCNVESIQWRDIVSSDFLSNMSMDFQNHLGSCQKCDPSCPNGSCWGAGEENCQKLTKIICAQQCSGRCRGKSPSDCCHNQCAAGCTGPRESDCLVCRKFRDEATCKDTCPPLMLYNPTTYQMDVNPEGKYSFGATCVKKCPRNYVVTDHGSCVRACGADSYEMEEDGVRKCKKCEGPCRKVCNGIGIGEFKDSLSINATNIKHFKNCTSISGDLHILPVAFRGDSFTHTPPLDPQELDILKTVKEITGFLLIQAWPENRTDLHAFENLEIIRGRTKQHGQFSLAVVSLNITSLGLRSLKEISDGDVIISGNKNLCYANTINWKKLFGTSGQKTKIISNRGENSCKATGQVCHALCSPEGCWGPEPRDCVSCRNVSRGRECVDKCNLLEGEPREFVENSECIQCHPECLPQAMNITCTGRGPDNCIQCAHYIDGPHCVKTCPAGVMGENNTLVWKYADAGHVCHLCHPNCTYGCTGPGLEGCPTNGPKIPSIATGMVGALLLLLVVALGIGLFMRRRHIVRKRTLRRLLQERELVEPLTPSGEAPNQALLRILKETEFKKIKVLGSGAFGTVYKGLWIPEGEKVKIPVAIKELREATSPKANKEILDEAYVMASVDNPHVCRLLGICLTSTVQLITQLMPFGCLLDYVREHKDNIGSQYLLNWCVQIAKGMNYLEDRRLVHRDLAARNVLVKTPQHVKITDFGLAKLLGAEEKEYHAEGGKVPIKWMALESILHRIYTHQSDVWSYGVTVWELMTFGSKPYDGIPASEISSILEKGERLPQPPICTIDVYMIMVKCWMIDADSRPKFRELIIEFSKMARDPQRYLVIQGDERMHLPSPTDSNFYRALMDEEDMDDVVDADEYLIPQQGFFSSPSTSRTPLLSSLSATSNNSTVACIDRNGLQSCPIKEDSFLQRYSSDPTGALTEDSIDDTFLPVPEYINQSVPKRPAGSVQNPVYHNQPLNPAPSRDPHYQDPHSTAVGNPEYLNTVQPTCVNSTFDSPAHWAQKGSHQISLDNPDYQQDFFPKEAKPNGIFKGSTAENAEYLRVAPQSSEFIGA

[8] = biological target: Follistatin-related protein 3 (Homo sapiens) (UniProt O95633); assay: compounds binding follistatin-related protein 3 – biochemical, small-molecule microarray, 635 nm fluorescence, primary screen (AID 1105); conditions: FSTL3 binding, higher = more signal;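 also: score merges emission near 667 nm and signal to noise per printed spot across three slides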
Chain of Follistatin-related protein 3 (Homo sapiens) (O95633 whole entry, looked up): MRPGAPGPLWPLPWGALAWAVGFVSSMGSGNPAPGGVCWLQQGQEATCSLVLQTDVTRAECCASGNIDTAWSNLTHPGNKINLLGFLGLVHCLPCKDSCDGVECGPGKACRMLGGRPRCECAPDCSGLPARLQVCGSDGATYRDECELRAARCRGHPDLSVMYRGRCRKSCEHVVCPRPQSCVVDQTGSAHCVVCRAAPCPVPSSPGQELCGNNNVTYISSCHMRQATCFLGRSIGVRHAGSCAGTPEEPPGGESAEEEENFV

[9] = biological target: Dickkopf-related protein 1 (Homo sapiens) (UniProt O94907); assay: small molecules binding DKK1 protein – biochemical, small-molecule microarray, 635 nm fluorescence scan, primary screen (AID 1106); conditions: higher = more signal;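 also: score merges emission near 667 nm with signal to noise over three replicate slides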
Chain of Dickkopf-related protein 1 (Homo sapiens) (O94907 whole entry, looked up): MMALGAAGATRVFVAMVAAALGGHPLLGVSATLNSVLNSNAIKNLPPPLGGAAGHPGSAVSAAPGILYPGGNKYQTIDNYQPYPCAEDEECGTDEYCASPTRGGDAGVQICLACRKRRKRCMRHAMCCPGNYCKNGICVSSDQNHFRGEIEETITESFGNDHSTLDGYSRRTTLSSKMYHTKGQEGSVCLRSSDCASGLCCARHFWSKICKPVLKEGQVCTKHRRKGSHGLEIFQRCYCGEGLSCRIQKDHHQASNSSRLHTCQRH

[10] = test system: Inhibin beta A chain (activin A); assay: small molecules binding activin A – biochemical, small-molecule microarray, 635 nm fluorescence scan, primary screen (AID 1107); conditions: INHBA, higher = more signal;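 also: mouse activin A protein probed at 4.33 µg/mL on printed slides; score merges bound-protein fluorescence near 667 nm with spot signal-to-noise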

Compound `NC(=O)[C@@]1(Cc2ccccc2)COC(c2ccc(OCCCO)cc2)=N1` has a composite z-score [1] of 0.0491, a composite z-score [2] of 0.618 and a composite z-score [3] of 0.836. For the same compound, the z-score [4] was 0.444 (inactive), the composite z-score [5] was 0.594 and the composite z-score [6] was -0.923. For the same compound, the composite z-score [7] was -0.377, the composite z-score [8] was -0.807 and the composite z-score [9] was -0.636. It also gave a composite z-score [10] of 0.663.
With `[N-]=[N+]=Nc1ccccc1C[C@@]1(C(N)=O)N=C(c2ccc(OCCCO)cc2)O[C@@H]1c1ccccc1N=[N+]=[N-]` the composite z-score [1] was 0.749, the composite z-score [2] was 1.14 and the composite z-score [3] was 0.974. For the same compound, the z-score [4] was -1.36 (inactive), the composite z-score [5] was -0.24 and the composite z-score [6] was 0.385. The composite z-score [7] was 0.181, the composite z-score [8] was -0.199 and the composite z-score [9] was -0.459. It also gave a composite z-score [10] of 1.46.
`C=CC[C@@]1(C(=O)NCCCOC)N=C(c2ccc(OCCCO)cc2)O[C@@H]1c1ccccc1N=[N+]=[N-]` showed a composite z-score [1] of 0.826, a composite z-score [2] of 0.648 and a composite z-score [3] of 0.999. The z-score [4] was 0.0875 (inactive), the composite z-score [5] was 0.919 and the composite z-score [6] was 0.595. It also gave a composite z-score [7] of -0.276, a composite z-score [8] of 0.45 and a composite z-score [9] of -0.178. It also gave a composite z-score [10] of 0.961.
For `C=CC[C@@]1(C(=O)NCCCOC)N=C(c2ccc(OCCCO)cc2)O[C@@H]1c1ccccc1`, the composite z-score [1] was 1.7, the composite z-score [2] was 2.31 and the composite z-score [3] was 1.36. For the same compound, the z-score [4] was -1.39 (inactive), the composite z-score [5] was 0.311 and the composite z-score [6] was 0.326. For the same compound, the composite z-score [7] was -0.848, the composite z-score [8] was -0.439 and the composite z-score [9] was -0.666. For the same compound, the composite z-score [10] was 0.923.
In the case of `Cc1ccc(F)cc1S(=O)(=O)N[C@@H]1CCN(Cc2ccc(Br)cc2)C1`, the composite z-score [1] is reported as 0.0002, the composite z-score [2] is reported as -0.16 and the composite z-score [3] is reported as -0.418. For the same compound, the z-score [4] was -1.12 (inactive), the composite z-score [5] was 0.69 and the composite z-score [6] was -0.751. It also gave a composite z-score [7] of 0.529, a composite z-score [8] of 0.752 and a composite z-score [9] of 0.677. It also gave a composite z-score [10] of 0.359.
For `COc1cc(NN2C(C(O)c3ccco3)C=CC3C(=O)N(C)C(=O)C32)cc(OC)c1OC` (stereo not given), the composite z-score [1] was 1.5, the composite z-score [2] was 0.88 and the composite z-score [3] was 0.469. For the same compound, the z-score [4] was 0.579 (inactive), the composite z-score [5] was 0.138 and the composite z-score [6] was 1.1. For the same compound, the composite z-score [7] was -0.169, the composite z-score [8] was 0.0253 and the composite z-score [9] was 0.216. It also gave a composite z-score [10] of 0.752.
Work on `O=C(NCCN1CCOCC1)[C@@H]1c2ccccc2C(=O)N(C2Cc3ccccc3C2)[C@H]1c1ccc(CO)cc1` yielded a composite z-score [1] of 0.909, a composite z-score [2] of 0.0974 and a composite z-score [3] of 0.852. For the same compound, the z-score [4] was -1.38 (inactive), the composite z-score [5] was -0.223 and the composite z-score [6] was 1.05. For the same compound, the composite z-score [7] was -0.812, the composite z-score [8] was -0.414 and the composite z-score [9] was -0.666. The composite z-score [10] was -0.363.
For `COC(=O)[C@@]1(Cc2ccc(OC)cc2)[C@H]2c3cc(C(=O)N(C)C)n(Cc4ccc(OC(F)(F)F)cc4)c3C[C@H]2CN1C(=O)c1ccccc1`, the composite z-score [1] was 0.518, the composite z-score [2] was 0.34 and the composite z-score [3] was 1.15. The z-score [4] was 1.32 (inactive), the composite z-score [5] was -0.19 and the composite z-score [6] was -0.448. For the same compound, the composite z-score [7] was -0.274, the composite z-score [8] was -0.558 and the composite z-score [9] was -0.995. For the same compound, the composite z-score [10] was 0.771.
For `COc1ccc([Si](C)(C)[C@@H]2[C@@H](CC(=O)N3Cc4ccccc4C[C@H]3CO)O[C@]3(C(=O)N(Cc4ccc(N5C(=O)c6cccc7cccc5c67)cc4)c4ccccc43)[C@H]2C)cc1`, the composite z-score [1] was 0.68, the composite z-score [2] was -0.0502 and the composite z-score [3] was -0.0445. For the same compound, the z-score [4] was 1.54 (inactive), the composite z-score [5] was 1.31 and the composite z-score [6] was 1.27. The composite z-score [7] was 1.2, the composite z-score [8] was 1.24 and the composite z-score [9] was 1.12. For the same compound, the composite z-score [10] was 0.772.
For `OCCCC1=CC(c2ccc(CN3CCCC3)cc2)N(Cc2cc3c(cc2Br)OCO3)CC1` (stereo not given), the composite z-score [1] was 0.216, the composite z-score [2] was 0.0738 and the composite z-score [3] was 0.732. The z-score [4] was 0.361 (inactive), the composite z-score [5] was 0.477 and the composite z-score [6] was 0.328. The composite z-score [7] was 0.259, the composite z-score [8] was 0.809 and the composite z-score [9] was 1.14. The composite z-score [10] was 1.57.
Work on `COCCOC(=O)N1C(=O)[C@@]2(c3cc(C#CCNC(N)=O)ccc31)[C@H](C(N)=O)[C@H]1C(=O)O[C@H](c3ccccc3)[C@H](c3ccccc3)N1[C@@H]2c1ccccc1OCCO` yielded a composite z-score [1] of 1.16, a composite z-score [2] of 0.0377 and a composite z-score [3] of 0.803. For the same compound, the z-score [4] was 0.565 (inactive), the composite z-score [5] was 1.07 and the composite z-score [6] was 0.782. The composite z-score [7] was 0.302, the composite z-score [8] was 1.31 and the composite z-score [9] was 0.78. It also gave a composite z-score [10] of 1.11.
`COCCCNC(=O)[C@@]1(Sc2ccc(C)cc2)CC(=O)N(C2Cc3ccccc3C2)[C@@H]1c1ccc(CO)cc1` gave a composite z-score [1] of 1.06, a composite z-score [2] of 0.106 and a composite z-score [3] of 0.899. The z-score [4] was -0.866 (inactive), the composite z-score [5] was -1.39 and the composite z-score [6] was -0.429. For the same compound, the composite z-score [7] was -0.787, the composite z-score [8] was -1.42 and the composite z-score [9] was -1.76. For the same compound, the composite z-score [10] was -0.115.
With `CCOC(=O)C=Cc1cccc(C)c1O` the composite z-score [1] was 0.995, the composite z-score [2] was -0.123 and the composite z-score [3] was -0.0819. For the same compound, the z-score [4] was -1.41 (inactive), the composite z-score [5] was -0.119 and the composite z-score [6] was -0.414. The composite z-score [7] was 0.069, the composite z-score [8] was -0.101 and the composite z-score [9] was -0.199. The composite z-score [10] was 0.39.
`COC(=O)C1(CC(C)C)C=C2C(=C(c3ccccc3)C(=O)C2C)CN1` (stereo not given) gave a composite z-score [1] of 0.055, a composite z-score [2] of 1.49 and a composite z-score [3] of 1.36. For the same compound, the z-score [4] was 1.45 (inactive), the composite z-score [5] was 0.896 and the composite z-score [6] was -0.713. The composite z-score [7] was 0.233, the composite z-score [8] was 0.261 and the composite z-score [9] was -1.19. For the same compound, the composite z-score [10] was 1.53.
Compound `COc1ccc([Si](C)(C)[C@@H]2[C@@H](CCO)O[C@]3(C(=O)N(Cc4ccccc4)c4ccc(NC(=O)[C@H](C)O)cc43)[C@H]2C)cc1` has a composite z-score [1] of 0.728, a composite z-score [2] of -0.106 and a composite z-score [3] of -0.147. For the same compound, the z-score [4] was -1.75 (inactive), the composite z-score [5] was 0.867 and the composite z-score [6] was 1.29. For the same compound, the composite z-score [7] was 0.778, the composite z-score [8] was 1.14 and the composite z-score [9] was 0.43. For the same compound, the composite z-score [10] was -0.159.
For `CCCNC(=O)[C@@H]1c2ccccc2C(=O)N(Cc2ccc(OC(F)(F)F)cc2)[C@H]1c1ccc(CO)cc1`, the composite z-score [1] was 1.3, the composite z-score [2] was 0.53 and the composite z-score [3] was 0.653. For the same compound, the z-score [4] was 0.0883 (inactive), the composite z-score [5] was 0.402 and the composite z-score [6] was 0.284. For the same compound, the composite z-score [7] was -0.0259, the composite z-score [8] was 0.0777 and the composite z-score [9] was 0.0637. For the same compound, the composite z-score [10] was 0.0914.
In the case of `CC(C)NC(=O)[C@@]1(c2ccc([N+](=O)[O-])cc2)CC(=O)N(C2CCCCC2)[C@@H]1c1ccc(CO)cc1`, the composite z-score [1] is reported as 1.49, the composite z-score [2] is reported as -0.723 and the composite z-score [3] is reported as 0.0339. For the same compound, the z-score [4] was 0.458 (inactive), the composite z-score [5] was 1.23 and the composite z-score [6] was 0.645. The composite z-score [7] was 0.0344, the composite z-score [8] was 1.04 and the composite z-score [9] was 0.214. The composite z-score [10] was -0.0249.
